# Shown are actives, neighbours in structure and some others; about 2.6% of the full set was active somewhere.
# p53 mut binder: mutant p53 (human) binding | small molecule microarray binding, anti-GST fluorescence | calls only | 0.4% of 17,000 active | AID 624136;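 active = compounds whose four printed spots each glow above background more than chance allows, each with a p-value under 7%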
# NFkB binder: binders of human NF-kappa-B p105; calls only; AID 624139; 1.3% of 17,000 active; Small molecule microarray, anti-His fluorescence binding;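 active = spot fluorescence over background significantly raised, with a chance value under 7% in all four replicate spots of the compound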;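 note: probe protein is his-tagged human p50 processed subunit at 1 µg/ml; raw spot fluorescence signals with no normalization applied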
# p53 PUMA act: restores mutant p53 pathway signaling in SW480 cells | SW480 PUMA-promoter luciferase, p53 mutant reactivation | activation, % at 9.98 µM | 1.5% of 28,000 active | AID 624151; in the data active = activation above about 52%
# Myc binder: binds human c-Myc on microarray | 1.5% of 17,000 active | small molecule microarray, His-c-Myc binding, anti-His fluorescence | calls only;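 active = spot fluorescence over background with P-value below 7% in all four replicate spots, showing protein binding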;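 note: score is binary with 100 for all four spots passing and 0 otherwise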
# Target sequence (P01106 whole entry, looked up): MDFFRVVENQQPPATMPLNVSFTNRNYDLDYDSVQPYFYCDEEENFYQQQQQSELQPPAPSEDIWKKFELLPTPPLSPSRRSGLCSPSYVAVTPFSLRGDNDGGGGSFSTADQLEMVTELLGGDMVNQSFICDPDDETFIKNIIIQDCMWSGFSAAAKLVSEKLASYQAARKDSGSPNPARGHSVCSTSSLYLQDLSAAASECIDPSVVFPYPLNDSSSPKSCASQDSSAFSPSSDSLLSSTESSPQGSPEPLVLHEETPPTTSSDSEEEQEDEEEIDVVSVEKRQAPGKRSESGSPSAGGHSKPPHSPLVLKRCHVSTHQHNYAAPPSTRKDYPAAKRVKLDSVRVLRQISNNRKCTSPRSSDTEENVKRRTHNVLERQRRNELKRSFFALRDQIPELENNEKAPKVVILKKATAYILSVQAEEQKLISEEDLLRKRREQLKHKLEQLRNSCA
# STAT3 SMM: binders of human STAT3; P40763; Small molecule microarray, His-STAT3 binding, anti-His fluorescence; calls only; 0.2% of 17,000 active; AID 624138;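 active = compounds whose four printed spots each show fluorescence over background unusually high for their array block, chance value under 7%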
# * hit, by the source's call; i = inactive; . = no result given; + = active, no number.
SMILES,p53 mut binder,NFkB binder,p53 PUMA act,Myc binder,STAT3 SMM
CCc1ccc(NC2=NCCS2)cc1,.,.,61*,.,.
Oc1cc2c(cc1O)C1c3ccccc3CNC1CC2 (configuration not stated),i,i,-3,i,i
CN1CC(C(=O)N[C@]2(C)O[C@@]3(O)[C@@H]4CCCN4C(=O)[C@H](Cc4ccccc4)N3C2=O)C=C2c3cccc4[nH]cc(c34)C[C@H]21 (some centres not stated),i,+,1,+,i
CC(C)(O)/C=C/C(=O)[C@](C)(O)C1[C@H](O)C[C@@]2(C)[C@@H]3CC=C4C(CC(=O)C(=O)C4(C)C)[C@]3(C)C(=O)C[C@@]12C (some centres not stated),i,i,-60,i,i
NCC(=O)Nc1ccc(Br)cc1C(=O)c1ccccc1,i,i,113*,i,i
CCn1cnc2c(Nc3cccc(Cl)c3)nc(N[C@@H]3CCCC[C@@H]3N)nc21,i,i,-63,+,i
CC(C)[C@H]1C(=O)N2CCC[C@H]2[C@]2(O)O[C@](NC(=O)[C@@H]3C=C4c5cccc6[nH]cc(c56)C[C@H]4N(C)C3)(C(C)C)C(=O)N12,i,i,7,i,i
Oc1ccc2c3c1OC1c4[nH]c5c(c4CC4(O)C(C2)N(CC2CC2)CCC314)CC1(O)C2Cc3ccc(O)c4c3C1(CCN2CC1CC1)C5O4 (configuration not stated),i,i,-1,i,i

# Source: PubChem (Broad Institute)
